Screens: PubChem BioAssay, Johns Hopkins Ion Channel Center
Sampled rows, rich in hits. Any-hit rate of the full collection: about 1.6%.
KCNQ2 inh: KCNQ2 (rat) channel inhibition | O88943 | CHO-K1 KCNQ2, FluxOR thallium flux, 20 min; hits give low values | B-score at 10 µM | actives 1.1% (n = 310,000) | AID 2156;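 active = fluorescence ratio B-score at most minus 3 library SDs, with starting brightness B-score within 2 library SDs, cut at about -5.5 in these data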
KCNQ2 enhance: potentiators of rat KCNQ2 potassium channel | CHO-K1 KCNQ2, FluxOR thallium flux fluorescence; hits give high values | B-score at 10 µM | actives 0.54% (n = 310,000);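 active = fluorescence ratio B-score at least 3 SD of library B-scores, with initial fluorescence B-score within 3 of them, cut at about 5.3 in these data; same plate scores as AID 2156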;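 note: B-score of peak minus minimum over baseline fluorescence ratio after K+ and Tl+ stimulus; positive B-score means potentiation of KCNQ2 with more thallium influx and brighter signal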
Kir21 confirm: confirmation of mouse Kir2.1 potassium channel inhibitors | shares compounds with KCNQ2 enhance | Kir2.1-expressing cells, FluxOR thallium flux fluorescence; hits give low values | Tl flux remaining, % of negative control (hits give low values), % at 10 µM | actives 41% (n = 2,300) | AID 2032;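 active = Primary-screen hit whose thallium flux fell at least 3 control SD below untreated wells in both duplicates, with normal baseline fluorescence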;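 note: 0% = blank wells without stimulus and 100% = stimulated no-compound controls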
HEK293 Tl flux: parental HEK293 activity in Kir2.1 inhibitor counter-screen; shares compounds with KCNQ2 enhance; parental HEK293 cells, FluxOR thallium flux fluorescence; 0% = unstimulated blank wells; FluxOR signal as % of negative control (100 = no effect), % at 10 µM; actives 19% (n = 2,300); AID 2105;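 active = dye signal at least 3 control SD above or below untreated wells in both duplicates, raw fluorescence within 3, either direction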;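 note: percent is based on the flux ratio of peak minus minimum fluorescence over baseline F0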
CHO-K1 Tl ctr: counter-screen for KCNQ2 potentiators: effect in parental CHO-K1 cells. shares compounds with KCNQ2 enhance. FluxOR thallium flux fluorescence; zero = vehicle mean+3SD, 100% = vehicle-minus-blank window. activity increase over 3SD of controls, % at 10 µM. actives 43% (n = 1,200);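 active = signal rise of at least 3 SD above the untreated control mean, in both duplicate wells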;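 note: counter screen of KCNQ2 potentiator hits so any rise reflects channel-independent effects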
KCNQ1 sel pot: tests whether KCNQ2 potentiators also act on human KCNQ1 | shares compounds with KCNQ2 enhance | CHO KCNQ1 stable, FluxOR thallium flux fluorescence; beyond 3SD, as % of vehicle-control signal | activation over 3SD threshold, % at 10 µM | actives 28% (n = 1,200);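 active = fluorescence ratio rise of at least 3 SD of vehicle wells above their mean, in both replicate wells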;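 note: 0% = vehicle mean plus 3 SD and 100% = vehicle minus unstimulated blank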
KCNQ2 pot confirm: rat KCNQ2 channel potentiator confirmation. potentiation, less the hit threshold, % at 10 µM. actives 68% (n = 1,200). CHO-KCNQ2 cells, FluxOR thallium flux fluorescence. shares compounds with KCNQ2 enhance;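 active = fluorescence ratio rising 3 SD or more over the vehicle control mean in both replicates, plus primary screen hit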;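 note: peak minus minimum thallium fluorescence divided by baseline after K/Tl stimulus; 0% = vehicle mean plus 3 SD and 100% = vehicle minus unstimulated blank difference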
Kir2-1 sel: selectivity of KCNQ2 potentiators: effect on mouse Kir2.1 | shares compounds with KCNQ2 enhance | activity over 3SD threshold, % at 10 µM | actives 2% (n = 1,200) | HEK293 Kir2.1, FluxOR thallium flux fluorescence;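 active = fluorescence ratio rise of at least 3 SD above the vehicle-control mean, seen in both replicates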;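 note: 0% = vehicle mean plus 3 SD and 100% = vehicle minus no-stimulus blank window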
KCNQ2 W236L pot: rat KCNQ2 W236L mutant potentiation by KCNQ2 potentiators. actives 10% (n = 940). shares compounds with KCNQ2 enhance. current increase over 3SD of negative controls (%), hits give high values, % at 25 µM. CHO KCNQ2-W236L, automated patch clamp current. AID 2558;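 active = current increase at least 3 SD of the untreated controls above them in both duplicate recordings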
Target sequence (O88943 whole entry W236L, looked up): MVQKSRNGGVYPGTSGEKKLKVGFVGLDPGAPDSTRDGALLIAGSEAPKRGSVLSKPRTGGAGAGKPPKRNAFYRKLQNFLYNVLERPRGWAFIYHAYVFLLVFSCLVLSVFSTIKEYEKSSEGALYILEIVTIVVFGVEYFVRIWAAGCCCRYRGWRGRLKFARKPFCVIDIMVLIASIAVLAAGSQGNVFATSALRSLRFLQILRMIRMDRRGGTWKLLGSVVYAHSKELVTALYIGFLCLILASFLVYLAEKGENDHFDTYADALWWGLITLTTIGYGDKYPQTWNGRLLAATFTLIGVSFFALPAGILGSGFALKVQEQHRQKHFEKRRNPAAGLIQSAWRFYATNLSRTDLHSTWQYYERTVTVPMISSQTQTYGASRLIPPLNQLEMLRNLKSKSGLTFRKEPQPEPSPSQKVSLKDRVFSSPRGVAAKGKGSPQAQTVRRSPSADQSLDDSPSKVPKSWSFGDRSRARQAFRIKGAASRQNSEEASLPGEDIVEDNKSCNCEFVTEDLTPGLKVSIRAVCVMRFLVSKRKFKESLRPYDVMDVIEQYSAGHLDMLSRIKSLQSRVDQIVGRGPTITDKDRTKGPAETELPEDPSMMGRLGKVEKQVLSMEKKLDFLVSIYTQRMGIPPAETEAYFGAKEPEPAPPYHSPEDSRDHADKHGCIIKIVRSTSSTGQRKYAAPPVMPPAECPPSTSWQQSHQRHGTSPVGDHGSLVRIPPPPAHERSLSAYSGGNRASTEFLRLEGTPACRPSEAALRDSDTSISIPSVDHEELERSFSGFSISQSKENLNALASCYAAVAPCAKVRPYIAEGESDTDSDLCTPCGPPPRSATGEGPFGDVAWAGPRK
* hit, by the source's call; i = inactive; . = not tested or not shown.

SMILES	KCNQ2 inh	KCNQ2 enhance	Kir21 confirm	HEK293 Tl flux	others
OC(CNCc1ccco1)Cn1c2ccccc2c2ccccc21 (centres undefined)	i	.	72.5%*	i
Cc1ccc2c(c1)cc(C(=O)NCc1ccccc1)n2C	i	.	.	.
N#CC(C#N)=C1NC(N)=C(C#N)C(c2ccccc2)=C1C#N	i	.	.	.
COc1ccc(CCC(=O)NCc2cccc(C(F)(F)F)c2)cc1	i	6.66*	i	i	CHO-K1 Tl ctr=23.8*;KCNQ1 sel pot=-17.1;KCNQ2 pot confirm=-2.0;Kir2-1 sel=-33.4;KCNQ2 W236L pot=i
COc1ccc(-c2nc(-c3ccccn3)ncc2S(C)(=O)=O)cc1	i	1.53	.	.
CCCCCCCn1c(=N)n(CC(=O)c2ccco2)c2ccccc21	i	1.19	55.5%*	i
O=C(O)/C(CC(=O)c1ccc(Cl)cc1)=N/Nc1ccc([N+](=O)[O-])cc1[N+](=O)[O-]	i	7.68*	i	i	CHO-K1 Tl ctr=-9.2;KCNQ1 sel pot=-8.5;KCNQ2 pot confirm=32.4*;Kir2-1 sel=-50.0;KCNQ2 W236L pot=i
CCOc1ccc(Nc2cc(C)nc3ccc(C)cc23)cc1	i	.	.	.
Cc1ccc(N(CC(=O)NC2CCCCC2)C(=O)CNC(=O)c2ccco2)cc1F	i	0.37	.	.
CSCCC(=O)NC1CCCN(CCc2ccccc2)C1 (centres undefined)	i	.	.	.
COc1ccc(OC)c(S(=O)(=O)ON2C(=O)c3ccccc3C2=O)c1	i	.	.	.
CCc1ccc(S(=O)(=O)NCCOc2cccc3cccnc23)cc1	i	.	69.5%*	i
CCc1nc(SCC(=O)N2CCN(c3ccccc3)CC2)c2oc3ccccc3c2n1	i	.	.	.
CCc1ccc(NC(=O)Cn2c3[n+](c4c(F)c(F)ccc42)CCCCC3)cc1	i	.	.	.
COc1cccc(OCc2cc(C(=O)N(Cc3ccccc3)CC3CC3)no2)c1	i	.	.	.
COc1ccc(Nc2c3c(nc4ccccc24)CCCC3)cc1OC	i	1.39	.	.
COc1cccc(NC(=O)C(c2ccccc2)N2CCCCC2)c1 (centres undefined)	i	.	.	.
O=S(=O)(NCc1ccccc1)NCc1ccc(Cl)cc1Cl	i	.	.	.
Oc1ccccc1N=Nc1ccccc1O	i	7.9*	i	i	CHO-K1 Tl ctr=-11.3;KCNQ1 sel pot=-9.8;KCNQ2 pot confirm=-22.8;Kir2-1 sel=-32.1
O=C(NC(=S)N1CCc2ccccc21)c1ccccc1Cl	i	8.86*	i	i	CHO-K1 Tl ctr=13.6*;KCNQ1 sel pot=-11.7;KCNQ2 pot confirm=62.2*;Kir2-1 sel=-13.8;KCNQ2 W236L pot=i
Oc1ccc(COCc2ccccc2)c2cccnc12	i	5.94*	i	i	CHO-K1 Tl ctr=14.6*;KCNQ1 sel pot=-13.2;KCNQ2 pot confirm=1.0*;Kir2-1 sel=-46.1;KCNQ2 W236L pot=i
O=C(CSc1nc2ccccc2o1)Nc1ccccc1N1CCOCC1	i	0.43	56.0%*	i
O=C(Cc1cccc(C(F)(F)F)c1)NCc1cccnc1	i	0.49	.	.
COc1ccccc1C(=O)NCCC(=O)NCC(c1ccc(F)cc1)N1CCOCC1 (centres undefined)	i	0.03	.	.
O=C(CCc1nnc2ccc(NCc3ccccc3Cl)nn12)NC1CCCCC1	i	0.08	.	.
SMILES	KCNQ2 inh	KCNQ2 enhance	Kir21 confirm	HEK293 Tl flux	others
COc1ccc(/C=C2\C(=O)c3ccccc3OC2c2ccccc2)cc1 (centres undefined)	i	.	.	.
Cc1ccc(C(=O)N2CCN(c3ccc(F)cc3)CC2)cc1S(=O)(=O)N1CCCCC1	i	.	.	.
CC1CCCCN1C(=O)C(=O)c1cn(CC(=O)N2CCCCCC2)c2ccccc12 (centres undefined)	i	.	.	.
CCC(C)c1ccccc1OCCCNC1CCCC1 (centres undefined)	i	1.29	63.0%*	i
O=C(OCc1ccccn1)c1ccc(COc2ccc3ccccc3c2)o1	i	5.41*	i	i	CHO-K1 Tl ctr=-13.9;KCNQ1 sel pot=-7.5;KCNQ2 pot confirm=-19.2;Kir2-1 sel=-21.9
CN1CCC(NCCC(c2ccc(F)cc2)c2ccc(Cl)cc2)CC1 (centres undefined)	i	.	55.5%*	i
NC(=O)CSc1nnc(COc2cccc3ccccc23)o1	i	1.12	.	.
CCc1ccccc1N1CC(C(=O)Nc2cc(C)on2)CC1=O (centres undefined)	i	0.37	.	.
COc1ccc(S(=O)(=O)NNC(=O)C23CC4CC(CC(C4)C2)C3)cc1[N+](=O)[O-]	i	.	.	.
CCc1ccc(S(=O)(=O)NCc2csc(C)n2)cc1	i	.	.	.
CCCOc1ccc(-c2nc(N3CCN(CC)CC3)c3ccccc3n2)cc1	i	.	.	.
CC(C)OC(=O)c1c(NS(=O)(=O)c2ccccc2)sc2c1CCCC2	i	2.2	i	i
COc1ccc(NC(=S)N2CCN(S(=O)(=O)c3ccccc3)CC2)cc1OC	i	.	.	.
CCOc1c(C)cc(S(=O)(=O)NCc2ccccn2)c(C)c1C	i	0.89	.	.
CCc1cc2c(N3CCN(C(=O)c4ccco4)CC3)ncnc2s1	i	5.72*	i	i	CHO-K1 Tl ctr=-7.7;KCNQ1 sel pot=35.6*;KCNQ2 pot confirm=-18.1;Kir2-1 sel=-38.8
CCCC(C)NC(=O)COC(=O)c1cccc(NS(C)(=O)=O)c1 (centres undefined)	i	.	.	.
COc1ccc(NC(=O)N(C2CCCCC2)C(C)c2cccnc2)c(OC)c1 (centres undefined)	i	.	.	.
c1ccc(CSc2nnnn2-c2cccc3ccccc23)nc1	i	.	66.5%*	i
C/C(=N\NC(=O)c1c(Cl)cnn1C)c1ccc(NC(=O)c2ccc(Br)o2)cc1	i	1.66	.	.
NCC12CC3CC(C1)CC(c1ccc(Br)cc1)(C3)C2	i	.	34.5%*	i
CCn1c(C)c(C)c2cc(C(=O)NCCN3CCCCCC3)ccc21	i	.	.	.
COC(=O)CSc1[nH]c2ccc(F)cc2c1[N+](=O)[O-]	i	6.37*	i	i	CHO-K1 Tl ctr=-9.9;KCNQ1 sel pot=-26.8;KCNQ2 pot confirm=28.9*;Kir2-1 sel=-40.0;KCNQ2 W236L pot=38.1%*
CC(C)=CCc1c(O)cc(O)c2c1OC(c1ccc(O)cc1)CC2=O (centres undefined)	-7.77*	-7.77	62.0%*	i
Cc1ccc(NC(=O)CNC(=O)CC23CC4CC(CC(C4)C2)C3)c(O)c1	i	10.2*	i	i	CHO-K1 Tl ctr=-6.3;KCNQ1 sel pot=-16.6;KCNQ2 pot confirm=24.7*;Kir2-1 sel=-22.9;KCNQ2 W236L pot=i
N#Cc1ccsc1NC(=O)C1CC(=O)N(Cc2ccccc2)C1 (centres undefined)	i	1.93	.	.
